About 5,900 (2.8%) of roughly 210,000 compounds were called active. Not shown: some 5% with an inconclusive outcome. Calls come from the whole dose curve; as a rule, active = well fitted activation curve with a large enough effect; inconclusive = small, poorly fitted or top-dose-only effect; inactive = no such curve, though single readings can be large or run the other way. Many of the other results were omitted from the sample, so actives are more common in it than they were.
experiment: qHTS Assay for Enhancers of SMN2 Splice Variant Expression; settings: HEK293 SMN2-luciferase splicing reporter, luminescence, 30-36 h; series mostly up to 46.1 µM; activity change, positive = activation: at the top concentration; note: nearly all actives have a fitted effect of over 55% in size; for activity change, positive = activation: % of control where 0% means no effect
Procedure, shortened: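 HEK293 cells carry an SMN2 minigene-luciferase reporter in which exon 7 inclusion puts luciferase in frame. Cells were seeded at 2000 cells/well, attached for 10-12 hours, then exposed to compounds for 30-36 hours at 37C before ONE-Glo luminescence.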
Potency is the fitted concentration of half-maximal effect.

Activity change, positive = activation, inactive:
COc1ccc(-c2noc(CSc3nc4ccc(C)cc4[nH]3)n2)cc1 -46.7%
CC(=O)C1C(c2cccc(Oc3ccccc3)c2)NC(=O)NC1(O)C(F)(F)F (stereo unspecified) 8.81%
COc1ccc(NC(=O)C2CCN(c3ccc(Sc4ccc(C)cc4)nn3)CC2)c(OC)c1 -15.5%
NC(=O)N1CCc2ccccc21 -6.27%
O=C(CSc1ccccc1)Nc1ccc(NC(=O)c2ccco2)cc1 3.71%
O=C(NCCC1=CCCCC1)c1ccc2c(c1)N(Cc1ccccc1F)C(=O)c1ccccc1S2(=O)=O 9.24%
CCC(=O)NC(=S)Nc1ccc(NC(=O)c2ccco2)c(Cl)c1 -1.02%
O=C(NCC1CCC(C(=O)O)CC1)OCc1ccccc1 (stereo unspecified) -2.66%
COC(=O)c1ccc(C2C(C(=O)Nc3ccccc3)=C(C)Nc3nc4ccccc4n32)cc1 (stereo unspecified) -7.04%
COc1ccccc1Cc1nc(-c2ccc(C)cc2)no1 -16.6%
Cc1ccc(S(=O)(=O)NCC(=O)N(CC(=O)NC(C)(C)C)Cc2cccs2)cc1 2.37%
COc1c(C)cccc1C(=O)Nc1cc(Cl)ccc1N1CCOCC1 11.4%
COc1cc(OC)cc(C(=O)Nc2c(C(=O)Nc3ccc(F)cc3)oc3ccccc23)c1 0.56%
CCOc1ccc(S(=O)(=O)Nc2nc3cc(OC)ccc3s2)cc1 8.16%
COc1ccccc1CNc1nc2ccc(Cl)cc2n2cnnc12 -0.672%
CCOC(=O)c1c(NC(=O)c2cc(CC)on2)sc(C(C)=O)c1C 9.96%
C[N+](C)(C)CCNC(=O)c1c(O)c2c([nH]c1=O)CCCC2 1.37%
COc1ccc(CCNc2nc3c(-c4cccc(F)c4)nnn3c3ccccc23)cc1OC -4.52%
CC1=C(C(=O)OCc2ccc(C)cc2)C(c2c(Cl)cccc2Cl)CC(=O)N1 (stereo unspecified) 1.93%
CN(C)c1ccnc2sc3c(=O)n(Cc4ccccc4)cnc3c12 -24%
N=c1oc2ccccc2cc1C(=O)N/N=C/c1ccccc1 -26.9%
CC(C)NC(=O)c1nn(-c2ccccc2F)nc1CO -25.4%
COCCCNC(=O)c1c(NC(=O)c2cc(=O)c3cc(C)c(C)cc3o2)sc2c1CCCC2 15.5%
Cc1ccc(S(=O)(=O)N(C)CC(=O)NC2CCCC2)cc1 -21.5%
COc1ccc(NC(=O)c2c(C)oc3c2CCCC3)cc1 -13.5%
O=C(NCCc1ccccc1)c1ccc2c(c1)N(Cc1ccccc1)C(=O)c1ccccc1S2(=O)=O 4.46%
CNC(=S)N/N=C/c1ccc(OCc2ccccc2)c(Br)c1 3.28%
COc1cccc(OCC(=O)NNC(=O)c2cnccn2)c1 2.02%
Cc1ccc(CCNC(=O)c2ccc3c(c2)N(Cc2cc(C)ccc2C)C(=O)c2ccccc2S3=O)cc1 (stereo unspecified) -9.89%
O=c1c2ccccc2nc(N/N=C/c2ccccc2)n1O 24.9%
Cc1occc1C(=O)Nc1nnc(C2CCCCC2)s1 11.1%
Cc1ccc2c(c1)-c1c(cnn1CC(=O)Nc1ccccc1C#N)CO2 -17.6%
Cc1nn(-c2nc(-c3ccccc3)cc(C(F)(F)F)n2)c(C)c1Cl -3.6%
Cc1cc(C)c2nc(NC(=O)c3ccc4c(c3)OCO4)sc2c1 3.44%
Cc1cc(C(=O)NCCCc2ccccc2)no1 24%
Cc1cc(NC(=O)CC(C)C)cc(-c2nc3ncccc3o2)c1O -7.35%
Cc1nn(Cc2ccccc2)c(Cl)c1C(=O)OC1CCOC1=O (stereo unspecified) 15.5%
O=C(c1ccc2c(c1)N(Cc1ccccc1F)C(=O)c1ccccc1S2(=O)=O)N1CCOCC1 8.82%
CCOc1ccc(CCNC(=O)c2csc3c2CCCCC3)cc1 10.9%
Cc1ccc(-c2noc(CC(c3ccccc3)c3ccccc3)n2)cc1 -73.8%
COc1ccc(-n2nc(C(=O)NCCc3ccc(Cl)cc3)c3c4ccccc4n(C)c3c2=O)cc1Cl -6.22%
COc1cc(OC)cc(C(=O)OCC(=O)Nc2ccc(F)cc2F)c1 -0.371%
Cc1cccc(NC(=O)C2CCCN2S(=O)(=O)c2cccc3nsnc23)c1C (stereo unspecified) -4.32%
O=c1n(Cc2cccc(C(F)(F)F)c2)c2ccccc2c2nc(-c3ccccc3)nn12 15.6%
COc1ccc(N(C)C(=O)CCS(=O)(=O)c2cccc3nsnc23)cc1 9.32%
O=c1ccn([C@@H]2O[C@H](COP(=O)(O)OP(=O)(O)OP(=O)(O)O)[C@@H](O)[C@H]2O)c(=O)[nH]1 -3.68%
Cc1c(NC(=O)c2cc(-c3ccc(Br)cc3)on2)c(=O)n(-c2ccccc2)n1C 21.8%
COc1ccc(N2CCN(C(=O)C3CCCN(C(=O)c4cc5sccc5n4C)C3)CC2)cc1 (stereo unspecified) -34.1%
CCCc1nnc(NC(=O)c2cc(OC)cc(OC)c2)s1 0.792%
Cn1c(C(=O)N2CCC(C(=O)N3CCN(c4ccccc4)CC3)CC2)cc2sccc21 5.79%
COc1cc(/C=C2/C(=O)ON=C2C)ccc1OCc1ccccc1F -39.6%
Cc1ccc(S(=O)(=O)N(NC2=NS(=O)(=O)c3ccccc32)C(=O)c2ccccc2)cc1 -33.5%
CCOc1ccc(-c2nonc2NC(=O)c2oc3ccc(CC)cc3c2C)cc1 16.2%
Nc1ccc(S(=O)(=O)Nc2nccc(/C=C/c3ccc(Br)s3)n2)cc1 17.1%
COc1ccc2[nH]c(=O)c(-c3noc(-c4ccc(F)cc4)n3)cc2c1 17%
O=C(Nc1nncs1)c1ccccc1NS(=O)(=O)c1cccs1 -4.37%
CCCOC(=O)Nc1ccccc1C(N)=O 8.03%
O=c1c(-c2ccccc2)coc2c(CN3CCOCC3)c(O)ccc12 -18.2%
CN(CC(=O)Nc1cccc(C(F)(F)F)c1)S(=O)(=O)c1cccs1 0.287%
COc1ccc(NC(=O)CCc2nnc3n(CC(C)C)c(=O)c4ccccc4n23)cc1OC -12.1%
CC(C)(C)c1ccc(C(=O)N2CCC(c3nc(-c4ccc(S(=O)(=O)N5CCCC5)cc4)no3)CC2)cc1 -5.48%
CC(C)N1CCC(NC(=O)Nc2ccccc2)CC1 -0.391%
CCOc1ccc(OCC)c(NC(=O)c2c(C)nn(-c3ccccc3)c2-n2cccc2)c1 -0.729%
CN(Cc1ccccc1)C(=O)c1cc2c(=O)n(C)c3ccccc3c2s1 -7.18%
COc1ccc(NC(=O)CCN2CCN(CCO)CC2)cc1 1.23%
Cn1c(=O)c2c(nc(NCCc3ccccc3)n2Cc2ccccc2Br)n(C)c1=O 2.66%
CCOC(=O)c1ccc(NC(=O)CC2C(=O)N(c3ccccc3)C(=O)N2Cc2cccs2)cc1 (stereo unspecified) 10.9%
Cn1c(=O)c(C(=O)O)nn(-c2ccccc2)c1=O 17.2%
O=C(CCS(=O)(=O)c1cccc2nsnc12)N1CCN(c2ccccc2F)CC1 -8.49%
Cc1ccccc1C(=O)N(Cc1ccc(N(C)C)cc1)CC1CCCO1 (stereo unspecified) 5.65%
CCCCN(CC)C(=O)c1c[nH]c2ccc(S(=O)(=O)Nc3cccc(OC)c3)cc2c1=O 1.17%
CCC1=Nc2cc(C(=O)NCC(C)c3ccccc3)ccc2Sc2ccc(C)cc21 (stereo unspecified) -29.9%
COc1ccccc1-c1nnc(C2CCN(C(=O)c3ccc(Cl)cc3)CC2)o1 -12.1%
N#Cc1ccc(-c2cccs2)nc1SCc1ccc(Br)cc1 0.274%
Cc1cccc(NC(=O)Cn2c(C(F)(F)F)nc3ccccc32)c1C -13.6%
C/C(Nc1ccc2oc(=O)ccc2c1)=C1/C(=O)CC2[C@@H]1C2(C)C (stereo partly specified) -1.26%
CC(C)(C)NS(=O)(=O)c1ccc(NC(=O)NC2CCCCC2)cc1 -0.432%
COc1ccccc1-c1nnc(NC(=O)c2cccc(N3C(=O)CCC3=O)c2)o1 2.48%
Cc1nc2cc(NC(=O)NCc3ccccc3)ccc2o1 9.65%
CCOc1ccc2oc(=O)cc(CN3CCN(C(=O)c4ccc(F)cc4)CC3)c2c1 -15.9%
Cc1nn(-c2ccccc2)c2c1C(c1cccc([N+](=O)[O-])c1)N(c1ccccc1)C(=O)N2 (stereo unspecified) 24.3%
COc1ccc(-c2cc(-c3ccccc3)nc3c2COc2ccc(Cl)cc2-3)cc1 2.81%
Cc1cc(NC(=O)c2ccc(-c3ccc(Cl)cc3)o2)cc(-c2nc3ncccc3o2)c1O -0.868%
Cc1ccc(C(=O)NCCNC(=O)c2ccccc2)cc1 6.08%
O=C(CCn1c(=O)c2ccccc2n(Cc2ccc(Cl)cc2)c1=O)NCc1ccc2c(c1)OCO2 10.9%
O=C(O)Cc1ccc(NC(=O)c2cccs2)cc1 -4.84%
O=C(Nc1ccc(Br)cn1)c1ccc([N+](=O)[O-])o1 9.38%

Potency, active:
O=C(Nc1ccc2c(c1)OCCO2)c1cnccn1 12.6 µM
Cc1cccc(/C(N)=N/OC(=O)c2ccccc2Cl)c1 11.2 µM
COc1ccccc1-c1nnc(NC(=O)c2ccc3ncsc3c2)o1 14.1 µM
O=C(CSCc1cccs1)N1CCCC1 12.6 µM
Cc1ccc(NC(=O)c2csc3c2CCCC3)cc1 4.47 µM
Cn1c(=NC(=O)c2cnccn2)sc2ccccc21 12.6 µM
Cc1ccc2nc(CNC(=O)c3ccccc3)[nH]c2c1 11.2 µM
COc1ccc(C(=O)Nc2onc3c2CCCC3)cc1 0.794 µM
COc1cc(/C=N/O)ccc1OCc1ccc([N+](=O)[O-])cc1 14.1 µM
O=C(O)c1cccc(N=NN2CCCCCC2)c1 0.631 µM
Cc1ccccc1Nc1nc(N)nc(CSc2ccccc2)n1 14.1 µM
c1ccc(-c2noc(-c3cccs3)n2)nc1 2.82 µM
C/C(=N\NC(=O)OC(C)(C)C)c1ccc[nH]1 12.6 µM
Cc1cc(Cl)ccc1OCc1nc(-c2ccncc2)no1 12.6 µM
COc1ccc2nc(Nc3nc4cc5c(cc4s3)OCCO5)sc2c1 20 µM
CCOC(=O)c1ccc(-c2ccc(C(=O)Nc3cccnc3)o2)cc1 6.31 µM
COc1cccc2sc(Nc3nc(C)c(C(C)=O)s3)nc12 7.94 µM
Cc1ccc2nc(/C(C#N)=C/c3ccc(-c4ccc(C(=O)OC(C)C)cc4)o3)[nH]c2c1 11.2 µM
Cc1cccc(-c2noc(-c3ccc(F)cc3)n2)c1 11.2 µM

— PubChem BioAssay AID1458 (National Center for Advancing Translational Sciences (NCATS), 2008)
